In the library only some 1% were active in any assay of this set; here they are far more common.
Y pestis TopoI – inhibitors of Yersinia pestis topoisomerase I; activity, % at 10 µM; 360,000 tested, 0.064% active; Y. pestis Topo-I cleavage product accumulation, plate reader; in the data active = activity above about 50%, passing the limit was not always enough
VHR inh abs – blocks human VHR1 dual specificity phosphatase; 290,000 tested, 0.52% active; recombinant VHR phosphatase, pNPP absorbance; inhibition, % at 13.3 µM; in the data active = inhibition above about 50%
Target sequence (P51452 whole entry, looked up): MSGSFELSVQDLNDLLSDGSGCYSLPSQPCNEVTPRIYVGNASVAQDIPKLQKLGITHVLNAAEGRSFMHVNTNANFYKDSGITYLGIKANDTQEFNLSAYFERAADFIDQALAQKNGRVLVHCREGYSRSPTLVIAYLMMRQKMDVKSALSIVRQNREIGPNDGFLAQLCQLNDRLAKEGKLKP
BioA inh – inhibitors of Mycobacterium tuberculosis BioA enzyme; purified M. tuberculosis BioA enzyme, plate reader; inhibition, % at 9.99 µM; 360,000 tested, 0.096% active; AID 602481; in the data active = inhibition above about 40%
FadD28 binding – M. tuberculosis FadD28 bisubstrate binding inhibition; FadD28 bisubstrate probe binding, fluorescence polarization; inhibition, % at 12.5 µM; 360,000 tested, 0.22% active; AID 588549; in the data active = inhibition above about 8.5%, passing the limit was not always enough
TcdB GH inh – inhibitors of Clostridioides difficile toxin B glycohydrolase | P18177 | TcdB glycohydrolase enzymatic assay, plate reader | inhibition, % at 9.99 µM | 350,000 tested, 0.24% active | AID 652162; in the data active = inhibition above about 10%
MazEF act – increases E. coli MazEF RNase cleavage of RNA; P0AE70; FAM/BHQ RNA-DNA oligo cleavage fluorescence, 5 h; activation, % at 20 µM; 350,000 tested, 0.32% active; in the data active = activation above about 50%
Target sequence (P0AE70 whole entry, looked up): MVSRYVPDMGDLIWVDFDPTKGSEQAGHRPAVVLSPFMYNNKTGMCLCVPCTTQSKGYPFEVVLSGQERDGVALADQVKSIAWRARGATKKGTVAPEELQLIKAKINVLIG
An asterisk follows results filed as active; i = inactive; ? = inconclusive; . = not tested or not shown.

SMILES | Y pestis TopoI | VHR inh abs | BioA inh | FadD28 binding | TcdB GH inh | MazEF act
O=C(CCc1ccccc1)Nc1ccc(NC(=O)c2ccco2)nc1 | 4 | 13 | 1 | -2 | . | 618*
Nc1c(N2CCCC2)cc(Cl)c2nonc12 | 6 | 56* | . | 0 | . | 7
CC(NC(=O)CN1CCN(c2ccccc2F)CC1)c1ccccc1 (stereo not given) | -1 | 29 | -3 | 0 | 2 | 2
COc1cccc(/C=N/n2c(C3CCCCC3)n[nH]c2=S)c1O | 1 | -4 | 0 | 15* | 2 | 8
O=c1[nH]nc(-c2cc(-c3ccccc3)nc3ccccc23)o1 | 1 | . | 1 | -5 | 16* | 3
O=[N+]([O-])c1ccc(Nc2ccccc2O)c2nonc12 | -8 | 13 | 4 | -3 | -5 | 232*
COCCNc1oc(/C=C/c2ccccc2)nc1C#N | 5 | 4 | . | 1 | 12* | 12
CCCCCCCCCCCCCCCC[N+](C)(C)C | -8 | . | 20 | 24* | 2 | -20
O=C(CSc1ccc2nnc(-c3cccs3)n2n1)N1CCOCC1 | -1 | . | 5 | 0 | 1 | 6
O=C(C[C@H]1CC[C@H]2[C@@H](COC[C@@H](O)CN2C(=O)c2ccccc2F)O1)N1CCCCC1 | . | . | 1 | . | 0 | .
Cc1ccc[n+](-c2nc([O-])sc2C=O)c1 | -8 | 41 | . | -2 | 1 | 69*
Cc1cc(C)n(CC(=O)N2CCCC(C(=O)c3cccc(OC(C)C)c3)C2)n1 (stereo not given) | 17 | 52* | -1 | -1 | 1 | -1
O=C(O)CCC(=O)Nc1ccc(C(=O)OCC(=O)c2ccc(Cl)cc2)cc1 | 1 | 11 | -1 | 15* | 1 | 0
CCOc1ccccc1NC(=O)CNC(=O)N1CC(=O)Nc2ccccc21 | 3 | 51* | 0 | -1 | 1 | 3
Cc1noc(C)c1NC(=O)N(C)C[C@H]1Oc2c(NC(=O)CCCCCC(=O)Nc3ccccc3N)cccc2C(=O)N([C@H](C)CO)C[C@@H]1C | . | . | . | . | -1 | .
CCN1CCN(CCC(=O)Nc2cc(OC)cc(OC)c2)CC1 | 2 | 51* | 1 | -1 | -4 | 5
O=[N+]([O-])c1cc(/C=N/O)ccc1SCc1ccccc1Cl | 4 | 53* | -1 | -3 | . | 10
COC(=O)CN1C(=O)N/C(=C/c2cc3c(cc2OC)OCO3)C1=O | 12 | -3 | . | -4 | 1 | 2
O=C(CNS(=O)(=O)c1ccccc1)N/N=C/c1ccc(O)cc1 | -7 | 11 | . | -4 | 14* | 12
Cc1noc(C)c1NC(=O)Nc1ccc2c(c1)C(=O)N([C@H](C)CO)C[C@@H](C)[C@@H](CN(C)C(=O)Nc1ccc(F)cc1)O2 | . | . | 2 | . | 2 | .
CCCNC(=O)N1CC[C@@H]2[C@@H](CO)N(C)c3ccc(-c4ccccc4)cc3[C@@H]21 | . | . | . | . | 11* | .
COc1cccc(-c2ccc([C@@H]3[C@H]4CN(C(=O)c5ccncc5)CC(=O)N4[C@H]3CO)cc2)c1 | . | . | . | . | 1 | .
C[C@@H]1CN([C@@H](C)CO)C(=O)c2cc(-c3cccnc3)cnc2O[C@@H]1CN(C)C(=O)c1ccccc1F | . | . | 3 | . | 1 | .
O=[N+]([O-])c1ccc(N2CCCCCC2)c2nonc12 | -2 | 4 | -47 | ? | 3 | i
CN(C)CCCCCCNC(=O)[C@@H]1C[C@@H]2C(=O)NCC(=O)N2[C@@H]1c1cccc(OCCO)c1 | . | . | 0 | . | 2 | .
CC1=C(C(=O)N2CCCC(C(=O)c3cccc(C(F)(F)F)c3)C2)OCCO1 (stereo not given) | -3 | -6 | . | -3 | 0 | -4
COC(=O)c1c(CC[C@@H](CO)NC(=O)N[C@@H](Cc2ccccc2)Cn2cc(-c3ccccc3)nn2)oc(C(=O)N2CCOCC2)c1C(=O)OC | . | . | . | . | 0 | .
COc1ccc(Cn2c(-c3ccccc3C)nc3c(c(=O)c4ccccc4n3C)c2=O)cc1 | 2 | . | -1 | -4 | 2 | 67*

Assay outcomes: PubChem, several laboratories
